Data as given in PubChem BioAssay (Tox21).
Several values for one entry are separate records, joined by “and”; a condition that tells them apart may be missing. Identical values can stand only once. Records with an inconclusive call do not appear. Some structures have more than one record in an assay (separate samples or runs), and their calls can disagree. Activity calls are given as the source filed them. Unless noted, calls follow the shape of the dose curve; as a rule, active = well fitted curve in the direction sought with a large enough effect in the repeat runs; inconclusive = weak or mixed curves; inactive = no such curve, though single readings can be large; an effect the other way counts as inactive or inconclusive.

Key:
[1] = qHTS assay to identify small molecule agonists of the hypoxia (HIF-1) signaling pathway - cell viability counter screen (AID 1224844; calls by dose curve; also: nearly all actives have a fitted effect of over 50% in size; also: potency is read from the fitted curve at half-maximal effect); settings: HRE-bla ME-180 viability, CellTiter-Glo luminescence, 17 h; series mostly up to 76.8 µM
In short: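 Tox21 10K compounds were added to HRE-bla ME-180 cells (0.5% dialyzed FBS) and incubated 17 hrs at 37C; ATP-based CellTiter-Glo luminescence then reported cell viability in the same wells.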

[2] = qHTS assay to identify small molecule agonists of H2AX (AID 1224845; active = well fitted activation curve with a large enough effect in the signal ratio in the repeat runs, not every such curve was filed as active; the % refers to the signal ratio); settings: CHO-K1 phospho-H2AX Ser139 HTRF, 3 h; series mostly up to 154 µM
In short: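 Wild-type CHO-K1 cells plated overnight, then exposed 3 hr at 37C to compounds at 15 concentrations (0.76% DMSO). Lysed, then HTRF anti-pH2AX(S139)-cryptate/anti-H2AX-d2 detection after 24 hr at room temperature; emissions 665 and 620 nm.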

[3] = qHTS assay to identify small molecule agonists of H2AX - cell viability counter screen (AID 1224847; calls by dose curve; also: top concentration of the series differs between compounds; nearly all actives have a fitted effect of over 30% in size); settings: CHO-K1 viability, CellTiter-Glo luminescence, 3 h; series mostly up to 154 µM
In short: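 Cytotoxicity counter screen in wild-type CHO-K1 cells: a 3 hr compound treatment at 37C across 15 concentrations, followed by CellTiter-Glo luminescence to gauge viable cells.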

[4] = qHTS RealTime-Glo MT Cell Viability Assay in HepG2 cells - 24 hour (AID 1224867); settings: RealTime-Glo luminescence; series mostly up to 76.8 µM; also: nearly all actives have a fitted effect of over 50% in size; also: potency is read from the fitted curve at half-maximal effect
In short: (§1)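 HepG2 suspension premixed with RealTime-Glo reagents is plated at 600 cells per well and left 5 h at 37 C/5% CO2. Compounds in DMSO then go in, and bioluminescence reflecting viable cell number is recorded over 40 h.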

[5] = qHTS RealTime-Glo MT Cell Viability Assay in HEK293 cells - 32 hour (AID 1224868); settings: RealTime-Glo luminescence; series mostly up to 76.8 µM; also: nearly all actives have a fitted effect of over 50% in size; also: potency is read from the fitted curve at half-maximal effect
In short: (§2)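 Reads taken at 0, 8, 16, 24, 32 and 40 h from the same wells. HEK293 cells (600/well) carried RealTime-Glo reagents from seeding, with compound added after a 5 h settle at 37 C.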

[6] = A CellTox Green Cytotoxicity Assay to monitor cytotoxicity in HEK293 cells - 0 hour (AID 1224869); settings: CellTox Green fluorescence; series mostly up to 76.8 µM; also: nearly all actives have a fitted effect of over 50% in size
In short: (§3)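 Cytotoxicity was tracked continuously in HEK293 cells by a DNA-binding dye excluded from viable cells. Compounds were transferred in DMSO 5 h after seeding; fluorescence was recorded at intervals up to 40 h.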

[7] = qHTS RealTime-Glo MT Cell Viability Assay in HepG2 cells - 40 hour (AID 1224870); settings: RealTime-Glo luminescence; series mostly up to 76.8 µM; also: nearly all actives have a fitted effect of over 50% in size; also: potency is read from the fitted curve at half-maximal effect
In short: (§4)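 HepG2 cells mixed with RealTime-Glo MT reagents (NanoLuc plus cell-permeant prosubstrate) were seeded at 600 cells/well, incubated 5 h at 37 C/5% CO2, then pinned with compounds in DMSO; nonlytic luminescence tracked viability during 40 h treatment.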

[8] = A CellTox Green Cytotoxicity Assay to monitor cytotoxicity in HEK293 cells - 40 hour (AID 1224871); settings: CellTox Green fluorescence; series mostly up to 76.8 µM; also: nearly all actives have a fitted effect of over 45% in size; also: potency is read from the fitted curve at half-maximal effect
In short: as §3

[9] = qHTS RealTime-Glo MT Cell Viability Assay in HEK293 cells - 16 hour (AID 1224872); settings: RealTime-Glo luminescence; series mostly up to 76.8 µM; also: nearly all actives have a fitted effect of over 50% in size; also: potency is read from the fitted curve at half-maximal effect
In short: as §2

[10] = qHTS RealTime-Glo MT Cell Viability Assay in HepG2 cells - 8 hour (AID 1224873); settings: RealTime-Glo luminescence; series mostly up to 76.8 µM; also: nearly all actives have a fitted effect of over 55% in size
In short: as §4

[11] = qHTS RealTime-Glo MT Cell Viability Assay in HEK293 cells - 40 hour (AID 1224874); settings: RealTime-Glo luminescence; max response: stronger effect = lower value; also: nearly all actives have a fitted effect of over 50% in size; also: potency is read from the fitted curve at half-maximal effect
In short: (§5)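 Nonlytic bioluminescent viability monitoring. HEK293 at 600 cells/well with reagent; 5 h settle; compound transfer by pintool; plates held at 37 C and read at set time points.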

[12] = A CellTox Green Cytotoxicity Assay to monitor cytotoxicity in HEK293 cells - 24 hour (AID 1224875); settings: CellTox Green fluorescence; series mostly up to 76.8 µM; also: nearly all actives have a fitted effect of over 45% in size; also: potency is read from the fitted curve at half-maximal effect
In short: as §3

[13] = qHTS RealTime-Glo MT Cell Viability Assay in HepG2 cells - 32 hour (AID 1224877); settings: RealTime-Glo luminescence; series mostly up to 76.8 µM; also: nearly all actives have a fitted effect of over 55% in size; also: potency is read from the fitted curve at half-maximal effect
In short: as §1

[14] = A CellTox Green Cytotoxicity Assay to monitor cytotoxicity in HepG2 cells - 24 hour (AID 1224878); settings: CellTox Green fluorescence; series mostly up to 76.8 µM; also: nearly all actives have a fitted effect of over 45% in size; also: potency is read from the fitted curve at half-maximal effect
In short: (§6)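 Real-time, homogeneous cytotoxicity readout: dead-cell DNA staining by CellTox Green in HepG2 monolayers, fluorescence measured at timed intervals up to 40 h of continuous compound exposure.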

[15] = A CellTox Green Cytotoxicity Assay to monitor cytotoxicity in HepG2 cells - 40 hour (AID 1224879); settings: CellTox Green fluorescence; series mostly up to 76.8 µM; also: nearly all actives have a fitted effect of over 40% in size; also: potency is read from the fitted curve at half-maximal effect
In short: as §6

[16] = qHTS RealTime-Glo MT Cell Viability Assay in HEK293 cells - 0 hour (AID 1224880); settings: RealTime-Glo luminescence; series mostly up to 76.8 µM; also: top concentration of the series differs between compounds; nearly all actives have a fitted effect of over 45% in size
In short: as §5

[17] = qHTS assay to identify small molecule agonists of the hypoxia (HIF-1) signaling pathway (AID 1224846; active = well fitted activation curve with a large enough effect in the signal ratio in the repeat runs, not every such curve was filed as active; the % refers to the signal ratio; also: potency is read from the fitted curve at half-maximal effect); settings: HRE-bla ME-180 cells, beta-lactamase ratio, 17 h; series mostly up to 76.8 µM
In short: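 Steps: seed ME-180 HRE-bla cells (2,000/well, 0.5% dialyzed FBS); incubate 5 hrs at 37C; pin-transfer compounds or DMSO; incubate 17 hrs; add LiveBLAzer B/G substrate CCF4-AM; measure reporter activation by FRET.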

[18] = A CellTox Green Cytotoxicity Assay to monitor cytotoxicity in HepG2 cells - 16 hour (AID 1224876); settings: CellTox Green fluorescence; series mostly up to 76.8 µM; also: nearly all actives have a fitted effect of over 45% in size
In short: as §6

[19] = qHTS assay to identify small molecule antagonists of the estrogen related receptor (ERR) signaling pathway from Tox21 library (AID 1224848); settings: ERR reporter cell line, luciferase antagonist mode, 18 h; series mostly up to 92.4 µM; also: nearly all actives have a fitted effect of over 50% in size; also: potency is read from the fitted curve at half-maximal effect
In short: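 Screening used an ERR reporter line supplied by NTP, exposed for 18 h at 37 C to library compounds delivered in DMSO. Signal was luciferase luminescence developed with ONE-Glo at room temperature for 30 min.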

[20] = qHTS assay to identify small molecule agonists of the estrogen related receptor (ERR) signaling pathway from Tox21 library (AID 1224849; calls by dose curve; also: nearly all actives have a fitted effect of over 15% in size); settings: ERR reporter cell line, ONE-Glo luciferase, 18 h; at 92.4 µM (top of the series)
In short: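 Agonist signal is luciferase luminescence from an ERR reporter cell line treated 18 h at 37 C with DMSO-dissolved compounds, read 30 min after ONE-Glo addition at room temperature.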
% is scaled to controls: 0 for no effect and ±100 for the full control effect.

CN(C)CCN(Cc1cccs1)c1ccccn1
inactive: Potency [1] | outcome [2] | Potency [3] | Potency [4] | Potency [5] | Potency [6] | Potency [7] | Potency [8] | Potency [9] | Potency [10] | max response [11] -22.8% and -7.6% | Potency [12] | Potency [13] | Potency [14] | Potency [15] | Potency [16]

c1ccc2c(c1)c1cccc3ccc4cccc2c4c31
inactive and 17.4 µM (active): Potency [5]
43.4 µM (active) and inactive: Potency [17]
active: Potency [11] 19.5 µM
inactive: Potency [1] | Potency [3] | Potency [4] | Potency [6] | Potency [7] | Potency [8] | Potency [9] | Potency [10] | max response [11] -16.2% | Potency [12] | Potency [18] | Potency [13] | Potency [14] | Potency [15] | Potency [16]

c1ccc2sc(SSN3CCOCC3)nc2c1
inactive and 49 µM (active): Potency [13]
inactive and 54.9 µM (active): Potency [7]
active: Potency [1] 54.8 µM and 54.9 µM | Potency [4] 54.9 µM | Potency [5] 21.8 µM and 43.6 µM | Potency [8] 38.8 µM and 49 µM | Potency [9] 43.6 µM | Potency [11] 19.5 µM and 43.6 µM | Potency [12] 38.8 µM | Potency [14] 54.9 µM | Potency [15] 54.8 µM and 49 µM
inactive: Potency [19] | activity change, positive = activation [20] 4.82% and -28.8% | Potency [6] | Potency [16]

CCCCC/C=C/C=C/C=O
active: Potency [15] 54.9 µM
inactive and 54.5 µM (active): Potency [19]
inactive: outcome [2] | Potency [17] | Potency [3] | activity change, positive = activation [20] -1.92% and -41.4% | Potency [4] | Potency [5] | Potency [6] | Potency [7] | Potency [9] | Potency [10] | max response [11] -25% | Potency [12] | Potency [13] | Potency [14] | Potency [16]
